Sampled rows, rich in hits. Any-hit rate of the full collection: about 21%.
RORgamma inh: blocks mouse ROR gamma transcriptional activity | P51450 | Drosophila S2 Gal4-RORgamma UAS-luciferase reporter, 20 h | Potency, µM (doses to about 53.6 µM), without a hit: at the top dose activity change, negative = inhibition, usual class: inhibitors | 310,000 compounds, 5.4% hits; further: potency means the concentration at half of the fitted maximal effect; nearly all actives have a fitted effect of over 60% in size
Target sequence (P51450 whole entry, looked up, the tested form may be a part): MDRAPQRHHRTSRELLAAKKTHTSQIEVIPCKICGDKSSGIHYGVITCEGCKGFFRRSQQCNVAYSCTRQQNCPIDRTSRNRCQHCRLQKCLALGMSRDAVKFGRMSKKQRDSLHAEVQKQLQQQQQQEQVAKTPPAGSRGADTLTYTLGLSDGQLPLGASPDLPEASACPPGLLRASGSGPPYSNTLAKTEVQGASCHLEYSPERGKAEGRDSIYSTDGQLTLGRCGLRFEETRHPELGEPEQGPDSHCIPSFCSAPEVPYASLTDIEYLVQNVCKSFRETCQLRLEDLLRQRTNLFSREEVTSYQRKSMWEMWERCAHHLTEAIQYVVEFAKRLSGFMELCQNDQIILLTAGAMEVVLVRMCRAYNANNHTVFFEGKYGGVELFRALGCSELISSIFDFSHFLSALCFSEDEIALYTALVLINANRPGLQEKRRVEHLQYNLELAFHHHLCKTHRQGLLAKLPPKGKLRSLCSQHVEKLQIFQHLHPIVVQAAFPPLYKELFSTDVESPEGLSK
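Drosophila Schneider cells stably carrying a metallothionein-driven Gal4 DBD–ROR gamma fusion and a UAS-Photinus luciferase reporter were exposed to compound for 1 hr, then induced with copper sulfate (700 uM final) for 20 hr at ambient temperature before luminescence reading.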
IL-1B inflam inh: inhibitors of inflammasome signaling (IL-1 beta secretion); AID 743279; activity change, % at 57.5 µM; THP-1 LPS/ATP IL-1B secretion, AlphaLISA, 16 h; active compounds read low; 360,000 compounds, 4.7% hits; in the data active means activity change below about -50%; inconclusive means mostly about -30% to -49%
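THP-1 cells pretreated 1 hr with compounds (up to 57.5 uM final), then stimulated with LPS (250 ng/mL final) plus ATP (1.25 mM final); secreted IL-1B measured by AlphaLISA after 16 hr, decreased signal indicating inhibition.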
VP16 counter: inhibits Gal4-VP16 luciferase reporter, ROR gamma counter-screen. Drosophila S2 Gal4-VP16 UAS-luciferase, luminescence, 20 h. Potency, µM (highest dose often 53.6 µM), inactives show at the highest dose activity, negative = inhibition, hits mostly inhibitors. 310,000 compounds, 3.5% hits;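 further: Gal4-VP16 expression switched on by copper sulfate through the metallothionein promoter; potency means the concentration at half of the fitted maximal effect; nearly all actives have a fitted effect of over 50% in size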
TDP1 cell noCPT: qHTS for Inhibitors of human tyrosyl-DNA phosphodiesterase 1 (TDP1): qHTS in cells in absence of CPT. DT40 Tdp1-/- hTDP1 cells, no CPT, ATP luminescence, 48 h. Potency, µM (titrated, usually from 46.2 µM), for the others: at the top dose activity change, negative = growth inhibition, hits mostly inhibitors. 420,000 compounds, 15% hits. AID 686978, 2013; further: potency means the concentration at half of the fitted maximal effect; nearly all actives have a fitted effect of over 55% in size
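Luminescent ATP content (CellTiter-Glo) served as the growth readout. Knockout chicken DT40 cells expressing human TDP1 were exposed to compounds without camptothecin for a minimum 48 hr at 37 °C.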
DT40 TDP1 CPT: DT40-hTDP1 cell growth loss with CPT; chicken DT40 Tdp1-/-;hTDP1 cells + 20 nM CPT, ATP luminescence, 48 h; 420,000 compounds, 12% hits; Potency, µM (highest dose often 46.2 µM), inactives show top-dose activity change, negative = growth inhibition, most hits filed as inhibitors; further: potency means the concentration at half of the fitted maximal effect; nearly all actives have a fitted effect of over 55% in size
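Chicken DT40 Tdp1-/- cells complemented with human TDP1, 400 cells/well, exposed to compounds plus 20 nM camptothecin for at least 48 h at 37 C; viability read as ATP content by CellTiter-Glo luminescence.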
ELG1 DNA repair: blocks ELG1-dependent DNA repair in HEK293T cells | HEK293T ELG1-luciferase reporter, luminescence, 16 h; DNA damage induced by 5-fluorouridine | Potency, µM (series often up to 46.1 µM), without a hit: at the top dose activity change, negative = inhibition, most hits filed as inhibitors | 330,000 compounds, 2.3% hits; further: potency means the concentration at half of the fitted maximal effect; nearly all actives have a fitted effect of over 55% in size
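DMSO vehicle served as the neutral condition. Each well held 2,000 cells given 5-fluorouridine plus compound; after 16 hr at 37 °C/5% CO2, ONE-Glo was added and luciferase measured 30 min later.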
* marks the source's active call; other numbers are inactive results; i = inactive; ? = inconclusive; nt = no result given; ! = repeats disagree; [ ] = dose if it differs, or a comment. Unless noted, the call rests on the fitted dose curve; in most records, active means well fitted curve in the direction sought with a large enough effect; inconclusive means small, poorly fitted or top-dose-only effect, or another doubt; inactive means no such curve, though single readings can be large; an effect the other way counts as inactive or inconclusive. On the % scale 0 is the no-effect control and ±100 the full control effect.

SMILES | RORgamma inh | IL-1B inflam inh | VP16 counter | TDP1 cell noCPT | DT40 TDP1 CPT | ELG1 DNA repair
O=C1N=c2ccccc2=C1c1c(O)[nH]c2c(C(F)(F)F)cccc12 | -21%[1.91 µM] | -1 | ? | 26µM* | 21µM* | -9%
Cc1ccc(-c2n[nH]c(=S)n2/N=C/c2cccn2C)cc1 | 3.2µM* | 2 | 11µM* | -6% | -18% | 21%
COc1ccc(CCN(C)C(=O)c2c(C)nn(-c3ccccc3)c2C)cc1OC | -2% | i | -5% | 7% | 8% | 6%
COc1ccc(CNC(=O)CSc2ncc3c(n2)-c2cc(Cl)ccc2N(Cc2ccccc2)S3(=O)=O)cc1 | nt | nt | nt | -17% | 2% | nt
CC1CCCCC1n1c(=S)[nH]c2ccccc2c1=O (stereo not drawn) | ? | 22 | -14% | ? | 23µM* | 11%
CC(=O)NC12CC3CC(C1)CC(C(=O)N1CCN(S(=O)(=O)c4cccc([N+](=O)[O-])c4)CC1)(C3)C2 | nt | 14 | nt | -2% | ? | nt
COCCNc1nc(NCC2CCCCC2)c2sc(-c3ccccc3)cc2n1 | nt | -103* | nt | 8.2µM* | 15µM* | nt
O=C(/C=N/O)NCCCCNC(=O)/C=N/O | -13%[10 µM] | nt | -8%[10 µM] | nt | nt | nt
COC(=O)C1=CN(Cc2ccc(OC)c(OC)c2)C=C(C(=O)OC)C1c1cccc(OC)c1OC | 9% | -7 | 4% | ? | ? | 2%
COc1ccc(NC(=O)c2sc3nc(C)c(C(=O)Nc4ccc(C)cc4C)c(-c4sccc4C)c3c2N)cc1 | nt | nt | nt | -20% | 5% | nt
Oc1[nH]c2ccc(Br)cc2c1N=NC(=S)Nc1ccc(F)cc1 | 0.79µM* | -2 | 7.9µM* | 2.9µM* | 1.3µM* | ?
CCO[C@@H]1OC(C(=O)NCc2nc3ccccc3[nH]2)=C[C@H](C2CC2)[C@H]1CCCO | -20% | 18 | -9% | 2.9µM* | 4.6µM* | 2%
NC(=O)c1cc2ccccc2o/c1=N\NC(=O)c1ccc(F)cc1 | 0% | -23 | -9% | 8.2µM* | 21µM* | -26%
Cc1cccc(C)c1NC(=O)C1C(c2ccccc2)=Nc2ccccc2N1C(=O)c1cnccn1 (stereo not drawn) | nt | 33 | nt | ? | -40% | nt
O=C(/C=C/c1ccccc1)NC(=S)NNC(=O)c1cccnc1 | 10µM* | -3 | ? | 5.8µM* | 13µM* | 4%
Cc1ccc(CCNC(=O)c2c(C)oc3ncnc(N4CCOCC4)c23)cc1 | nt | nt | nt | -13% | 10% | nt
CN(C)c1ccc(/C=C/c2ccnc3c(-c4ccccc4)cccc23)cc1 | nt | nt | nt | ? | 11µM* | nt
Cc1cc(Br)ccc1NC(=S)Nc1cccc([N+](=O)[O-])c1 | 11µM* | -8 | ? | ? | ? | -30%
CCCCCc1nc2c(c3c1CCCC3)CCCC2 | -36% | -7 | -4% | ? | ? | 16%
O=C(CCNC(=O)c1ccccc1Cl)Nc1cccc(S(=O)(=O)N2CCOCC2)c1 | nt | -28 | nt | 4% | -13% | 27%
COc1cc([N+](=O)[O-])c(OC)cc1SCc1n[nH]c(=S)n1-c1ccc(C)cc1 | 2.2µM* | 33 | -11% | -6% | 14% | -18%
CCCN1C(=O)c2[nH]nc(-c3ccccc3)c2C1c1cccc(O)c1 (stereo not drawn) | nt | nt | nt | 23µM* | 18µM* | nt
CNc1c(N)n(Cc2ccccc2)c(=O)[nH]c1=O | 9% | -3 | 13% | -3% | 4% | ?
CCN(CC)S(=O)(=O)c1cccc(NC(=O)/C=C/c2cccc([N+](=O)[O-])c2)c1 | ? | 17 | -8% | 29µM* | ? | ?
CCn1cc(/C=C(\NC(=O)c2ccc(OC)cc2)C(=O)N2CCN(C)CC2)c2ccccc21 | -7% | 3 | -6% | 9% | -27% | -23%
SMILES | RORgamma inh | IL-1B inflam inh | VP16 counter | TDP1 cell noCPT | DT40 TDP1 CPT | ELG1 DNA repair
CC(=O)c1ccc(N2CCN(c3ncnc4c3c(-c3ccccc3)cn4-c3ccc(C)c(Cl)c3)CC2)cc1 | nt | nt | nt | 9% | -2% | nt
O=C(NCCc1ccccc1)C(=O)N/N=C/c1ccc2c(c1)OCO2 | 23% | 0 | -4% | 21µM* | 23µM* | 0%
O=C(CS(=O)CC(=O)N(c1cccc(F)c1)C(C(=O)NC1CCCCC1)c1ccco1)Nc1ccc(F)cc1 (stereo not drawn) | 14% | -9 | 10% | -3% | 15% | -5%
CCc1ccc(NC(=O)Cn2c(=O)n(Cc3ccco3)c(=O)c3cccnc32)cc1 | nt | nt | nt | -21% | -16% | nt
Cc1ccc(Cn2cc(C(=O)c3ccc(F)cc3)c(=O)c3cc4c(cc32)OCCO4)cc1 | 20% | -2 | 3% | ? | ? | 21µM*
COc1ccc(NC(=O)c2cc(-c3ccncc3)nc3ccc(Br)cc23)cc1OC | ? | -6 | 20µM* | 21µM* | ? | ?
O=C(Cc1ccccc1)Nc1ccc(SC(F)F)cc1 | ? | -29 | ? | ? | 3% | ?
COC(=O)NC/C=C\c1nc(CCCO)co1 | 7%[10 µM] | nt | -10%[10 µM] | nt | nt | nt
Cc1ccc2nc(Cl)c3cc(C(=O)N4CCCCC4)sc3c2c1 | nt | nt | nt | -101% | ? | nt
CC(C)(C)OC(=O)N(Cc1ccccc1)Cc1ccccc1OCc1ccc(NC(=O)C2CCC2)cc1 | nt | -68* | nt | ? | 18µM* | nt
COc1cc(OC)c(NC(=O)CCn2cccn2)cc1Cl | nt | nt | nt | -4% | 21% | nt
CC(=O)N1CCC2(CC1)CN(c1cccc(-c3ccccc3)c1)C2 | 20% | nt | 13µM* | ? | -26% | nt
